NPR1 antag – antagonists of human natriuretic peptide receptor Npr1 | 76,000 compounds, 1.6% hits | HEK293 hNpr1 GloSensor cGMP, ANP-stimulated luminescence | Potency, µM (doses to about 46.3 µM), hits mostly inhibitors | AID 1347048; calls by dose curve; note: nearly all actives have a fitted effect of over 60% in size
Target sequence (P16066 whole entry, looked up): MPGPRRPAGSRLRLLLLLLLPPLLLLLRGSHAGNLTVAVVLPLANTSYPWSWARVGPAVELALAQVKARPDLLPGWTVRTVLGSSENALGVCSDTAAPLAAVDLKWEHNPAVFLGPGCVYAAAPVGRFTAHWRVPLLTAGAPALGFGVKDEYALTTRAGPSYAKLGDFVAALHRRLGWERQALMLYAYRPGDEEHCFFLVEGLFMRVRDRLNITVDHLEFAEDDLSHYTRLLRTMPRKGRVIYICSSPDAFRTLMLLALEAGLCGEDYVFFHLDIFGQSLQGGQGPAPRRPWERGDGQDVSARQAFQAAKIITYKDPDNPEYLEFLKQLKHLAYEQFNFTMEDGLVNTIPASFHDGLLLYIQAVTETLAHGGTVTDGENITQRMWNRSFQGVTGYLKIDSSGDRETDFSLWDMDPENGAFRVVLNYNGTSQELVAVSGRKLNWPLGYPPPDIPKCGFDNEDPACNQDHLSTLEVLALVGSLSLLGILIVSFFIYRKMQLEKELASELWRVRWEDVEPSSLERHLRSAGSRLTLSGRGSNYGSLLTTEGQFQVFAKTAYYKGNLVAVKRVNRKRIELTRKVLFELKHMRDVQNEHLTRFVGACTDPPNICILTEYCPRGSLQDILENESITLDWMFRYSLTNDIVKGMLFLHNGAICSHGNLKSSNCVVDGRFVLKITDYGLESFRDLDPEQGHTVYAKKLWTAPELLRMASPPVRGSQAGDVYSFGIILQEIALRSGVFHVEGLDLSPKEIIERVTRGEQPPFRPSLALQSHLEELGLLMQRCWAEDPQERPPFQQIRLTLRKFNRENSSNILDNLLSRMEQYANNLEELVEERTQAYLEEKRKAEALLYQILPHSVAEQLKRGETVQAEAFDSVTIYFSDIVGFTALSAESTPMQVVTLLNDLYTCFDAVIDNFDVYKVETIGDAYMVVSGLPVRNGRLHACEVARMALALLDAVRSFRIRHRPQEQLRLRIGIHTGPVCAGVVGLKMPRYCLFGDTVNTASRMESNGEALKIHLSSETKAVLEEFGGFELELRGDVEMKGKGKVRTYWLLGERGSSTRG
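HEK293 cells stably expressing human Npr1 and cGMP GloSensor pGS-40F, loaded 2 h with 2% GloSensor reagent, given compound 30 min at room temperature. Luminescence read before and 20 min after 0.1 nM hNppA.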
HEK cytotox – HEK 293 cell cytotoxicity; 94,000 compounds, 6.6% hits; HEK 293 viability, ATP luminescence (CellTiter-Glo), 48-72 h; Potency, µM (highest dose often 115 µM), actives largely listed as inhibitors; note: nearly all actives have a fitted effect of over 60% in size
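qHTS cytotoxicity; HEK 293, 250 cells/well; compound pinned; 48 or 72 hr, 37 degree Celsius, 5% CO2, 95% humidity; CellTiter-Glo, 10 min RT; luminescence (ATP).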
FLuc inh – blocks purified firefly luciferase enzyme activity; P08659; purified P. pyralis luciferase, luminescence, biochemical; Potency, µM (series often up to 115 µM), usual class: inhibitors; 76,000 compounds, 2.5% hits; note: nearly all actives have a fitted effect of over 65% in size
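Cell-free enzyme assay, 10nM P. pyralis luciferase, luciferin and ATP each at 10uM. Inhibition profiled over a 6-point titration, read as luminescence.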
NIH3T3 tox – cytotoxic compounds in NIH 3T3 cells. NIH 3T3 viability, CellTiter-Glo ATP luminescence, 48-72 h. Potency, µM (titrated, usually from 96.7 µM), most hits filed as inhibitors. 94,000 compounds, 4.3% hits. AID 1345082; note: nearly all actives have a fitted effect of over 55% in size
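First NIH 3T3 cells are plated at 400 cells/well; next compound is pinned in; then plates incubate 48 or 72 hr at 37 °C; finally CellTiter-Glo is added and luminescence read after 10 min.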
Hits are given with their value; . = inactive; ? = inconclusive; / = no result shown. Rows were chosen to be rich in hits. Some 11% of all compounds tested hit in one or more screens of this group. Unless noted, calls come from the whole dose curve; as a rule, active = well fitted curve in the direction sought with a large enough effect; inconclusive = small, poorly fitted or top-dose-only effect, or another doubt; inactive = no such curve, though single readings can be large; an effect the other way counts as inactive or inconclusive.

SMILES | NPR1 antag | HEK cytotox | FLuc inh | NIH3T3 tox
COC(=O)NCCNC(=O)c1ccc(-c2cncnc2)cc1 | / | . | / | .
Cc1ccc(-c2cc3c(ccn3C)c(C(=O)NCCc3cnc[nH]3)n2)cn1 | . | ? | . | 28.2µM
COc1ccc(CN(C(=O)c2ccco2)c2ccc(CC(=O)NCc3ccc(F)cc3)cc2)cc1 | . | ? | . | 20µM
Cc1ccsc1CN1CCc2c(sc3ncnc(N(C)C)c23)C1 | . | ? | . | ?
O=C(NCc1ccccc1)C1CCCN(c2ccnc3ccnn23)C1 (stereo unspecified) | / | 100µM | / | ?
O=C(NC1CCCc2c1[nH]c1c(Cl)cccc21)c1n[nH]c2c1CCC2 (stereo unspecified) | . | ? | . | 28.2µM
O=C(C1CCCC1)N1CCC(C(=O)N2CCCC(c3nc4ccncc4[nH]3)C2)CC1 (stereo unspecified) | / | . | / | .
COc1cccc(CN2Cc3cc(NC(=O)c4cccc(OC)c4)ccc3OCC2=O)c1 | . | 25µM | ? | ?
CCCNC(=O)N1CCOC[C@H](Oc2ccccc2)C1 | . | . | . | .
C[S+](=O)([O-])CCn1ncc2cc(OCc3cccc(-c4ccoc4)c3)ccc21 | ? | 71µM | ? | ?
CC(C)CCN1CCc2ncc(C(=O)NCCOc3ccccc3)n2CC1 | . | 28.2µM | . | ?
O=C(NCc1cccs1)C1CCCCN1Cc1ccc(-c2ccsc2)cc1 (stereo unspecified) | / | 28.2µM | / | 25.1µM
Cc1cccc(-n2nc(C)c(CCC(=O)N3CCOCC3)c2Oc2ccccc2C)c1 | . | ? | . | ?
COCCOCc1ccc(CC2CCN(C(=O)c3ccc(OC)cc3OC)CC2)cc1 | / | 31.6µM | / | ?
CCN1c2cc(C(=O)NCc3ccc(F)cc3)ccc2C(=O)N2CCCCC21 (stereo unspecified) | . | ? | . | ?
CC(=O)N1CCN(c2ncccc2CNCc2ccc(CC(C)C)cc2)CC1 | . | ? | . | ?
COC(=O)[C@@H]1Cc2c([nH]c3ccccc23)[C@H]2C[C@@H](NC(C)C)C[C@@H](c3ccccc3)N21 | . | 35µM | ? | 40µM
COc1cc(CNC(=O)c2cccc3c2CCN3C(=O)C2CC2)cc(OC)c1 | . | 45µM | . | .
CC1(C(=O)NCc2ccncc2)CCCc2cnc(Nc3ccccc3)nc21 (stereo unspecified) | . | . | . | 100µM
CN1CCCC2(Cc3ccccc3CN(C(=O)CCCC(=O)O)C2)C1 (stereo unspecified) | / | . | / | .
CC(C)Cn1c(=O)c(C(=O)NCc2ccc(C(F)(F)F)cc2)nc2cccnc21 | / | . | / | .
COc1ccc(-c2ccc(C(=O)NCc3cccc(F)c3)cc2)nn1 | / | ? | / | .
O=C1COc2ccc(-c3ccccc3)nc2CN1CCOc1ccccc1 | . | ? | . | 44.7µM
O=C(c1cccc(F)c1)N1CCC(c2n[nH]c(=O)n2-c2ccccc2)CC1 | . | . | . | .
COc1cccc(-c2cc(C(=O)NCCNc3nc(C)cc(=O)[nH]3)[nH]n2)c1 | . | . | ? | .
SMILES | NPR1 antag | HEK cytotox | FLuc inh | NIH3T3 tox
O=c1n(-c2ccncc2)nc2n1CCN(Cc1ccc(OC(F)(F)F)cc1)C2 | ? | 22µM | . | ?
COc1ccc(-n2c(=O)c(C(=O)Nc3cccc(Cl)c3)nc3cccnc32)cc1 | / | ? | / | .
Cc1ccc(CN(C(=O)c2ccco2)c2ccc(CC(=O)N(C)Cc3ccccc3)cc2)cc1 | . | 31.6µM | . | ?
CCC(c1cccs1)N1C(=O)[C@H]2CN(S(=O)(=O)c3ccccc3F)C[C@H]2C1=O (stereo partly specified) | . | . | . | .
COc1ccc(-c2noc(-c3ccc(N4C[C@H]5CC[C@H]4C5)nc3)n2)cc1 | ? | ? | 25µM | .
Cn1ccc2c(C(=O)NCc3cccnc3)nc(-c3ccccc3C#N)cc21 | . | . | . | 25µM
COc1ccccc1CNC[C@H]1Cn2cc(-c3ccc(C)cc3)nc2CO1 | . | 100µM | ? | 100µM
COc1ccc(C2(C(=O)NC(C)CCc3ccccc3)CCOCC2)cc1 (stereo unspecified) | / | . | / | ?
COc1ccc2nc(C[C@@H]3C[C@@H](C(C)C)[C@H](CNC(=O)C4CCCCC4)C=C3C)[nH]c2c1 | . | 50.1µM | . | 56.2µM
Cn1cnc2cc(-c3cccc(F)c3)cc(C(=O)NCc3cccnc3)c21 | . | ? | . | ?
COCCn1c2c(c(=O)n1-c1ccccc1)CCN(C(=O)c1nc3ccccc3[nH]1)C2 | . | . | . | 89µM
CNC(=O)c1nc2cccnc2n(CCOC)c1=O | / | . | / | .
CCN1c2cc(C(=O)Nc3ccc(Cl)c(Cl)c3)ccc2C(=O)N2CCCCC21 (stereo unspecified) | . | ? | . | ?
CC(C)(C(=O)NCCc1ccccn1)C1CCOCC1 | . | . | . | .
CCC(=O)N1Cc2ccccc2CC2(CCCCN2Cc2cccnc2)C1 (stereo unspecified) | / | . | / | .
CC1(c2ccccc2)N(Cc2ccccc2F)C(=O)OC12CCN(C(=O)Cc1ccc(O)cc1)CC2 (stereo unspecified) | . | ? | . | 22µM
COc1ccc(NC(=O)N2C[C@@H]3C[C@H](C2)c2ccc(NS(=O)(=O)c4ccc(NC(C)=O)cc4)c(=O)n2C3)cc1 | . | . | . | .
FC(F)(F)c1ccc(N2C3CCC2CN(Cc2ccc(-c4cccs4)cc2)C3)cc1 | . | . | . | .
CS(=O)(=O)c1ccc(CN2CCOC[C@H]2c2ncc(-c3ccc(Cl)cc3)[nH]2)cc1 | . | . | . | ?
CN(Cc1ccc(-c2ccccc2)cc1)C(=O)c1ccc(F)cc1 | . | 71µM | . | ?
CC(C)CNC(=O)Cc1ccc(N(Cc2ccccc2)C(=O)c2ccco2)cc1 | . | ? | . | ?
Cn1ncc2c(C(=O)NCc3ccc(Cl)cc3)cc(-c3ccc(C(F)(F)F)cc3)nc21 | / | ? | / | .
Cc1nn(-c2ccc(C(F)(F)F)cc2)c(C)c1[C@@H]1C=C[C@@H](NC(=O)C2CCCCC2)C1 | ? | ? | . | ?
COCCn1ncc(N2CCCC(CC(=O)Nc3ccc(Cl)cc3)C2)cc1=O (stereo unspecified) | . | ? | . | 31.6µM
Cc1cc2c(-c3ccccc3C)nc(-c3c(C)noc3C)cc2[nH]1 | . | ? | . | ?
O=C(c1cccc(F)c1)N1CC(Oc2cccc(-c3nc(-c4ccccc4)no3)c2)C1 | . | ? | ? | ?
Oc1ccccc1CN1CCOC[C@H]1c1ncc(-c2cccc(Cl)c2)[nH]1 | . | 89.1µM | . | ?
COc1ccc(CC(=O)NC2CCN(c3nccc(Nc4ccccc4F)n3)CC2)cc1 | / | ? | / | 45µM
COc1cccc(-c2cccc(C(=O)N3CCCC3C(=O)NCc3cccs3)c2)c1 (stereo unspecified) | / | ? | / | .
Cc1cc(C)n(CC(=O)N2CC(N(C)Cc3cccnc3)C2)n1 | . | . | 35µM | .
